Inconclusive results are not listed. Entries that show only a call come without a potency. Active and inactive are the calls of the source. Unless noted, calls follow the shape of the dose curve; as a rule, active = well fitted curve in the direction sought with a large enough effect; inconclusive = small, poorly fitted or top-dose-only effect, or another doubt; inactive = no such curve, though single readings can be large; an effect the other way counts as inactive or inconclusive.
Tests used:
[1] = biological target: Luciferin 4-monooxygenase (Photinus pyralis) (UniProt P08659); assay: Biochemical firefly luciferase enzyme assay for NPC (AID 624030); also: nearly all actives have a fitted effect of over 70% in size; also: potency is read from the fitted curve at half-maximal effect
Sequence of Luciferin 4-monooxygenase (Photinus pyralis) (P08659 whole entry, looked up): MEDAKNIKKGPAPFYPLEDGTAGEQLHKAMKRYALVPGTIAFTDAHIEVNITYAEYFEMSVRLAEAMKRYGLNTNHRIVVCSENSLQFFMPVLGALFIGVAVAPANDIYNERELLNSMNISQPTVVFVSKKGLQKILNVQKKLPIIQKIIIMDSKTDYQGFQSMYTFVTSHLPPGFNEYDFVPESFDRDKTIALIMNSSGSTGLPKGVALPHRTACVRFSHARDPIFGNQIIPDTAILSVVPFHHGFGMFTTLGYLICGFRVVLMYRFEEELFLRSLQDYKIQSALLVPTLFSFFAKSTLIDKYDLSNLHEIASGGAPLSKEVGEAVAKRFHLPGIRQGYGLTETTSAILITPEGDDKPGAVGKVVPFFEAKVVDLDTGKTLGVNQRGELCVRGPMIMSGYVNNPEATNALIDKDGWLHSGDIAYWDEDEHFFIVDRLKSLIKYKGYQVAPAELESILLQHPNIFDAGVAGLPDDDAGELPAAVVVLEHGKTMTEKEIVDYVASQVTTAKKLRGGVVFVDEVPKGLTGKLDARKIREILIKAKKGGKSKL
In short: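 Direct inhibition of firefly luciferase enzyme (10 nM final, 50 mM Tris Acetate) assessed by luminescence within 5 minutes. Percent activity scaled between DMSO and PTC124 positive control, with concentration-effect curves classified by fit quality and response.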

[2] = biological target: Voltage-gated inwardly rectifying potassium channel KCNH2 (Homo sapiens) (UniProt Q12809); assay: qHTS Assay for Small Molecule Inhibitors of the Human hERG Channel Activity (AID 588834);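 also: lower thallium flux fluorescence means stronger hERG block; nearly all actives have a fitted effect of over 50% in size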; also: potency is read from the fitted curve at half-maximal effect
Sequence of Voltage-gated inwardly rectifying potassium channel KCNH2 (Homo sapiens) (Q12809 whole entry, looked up): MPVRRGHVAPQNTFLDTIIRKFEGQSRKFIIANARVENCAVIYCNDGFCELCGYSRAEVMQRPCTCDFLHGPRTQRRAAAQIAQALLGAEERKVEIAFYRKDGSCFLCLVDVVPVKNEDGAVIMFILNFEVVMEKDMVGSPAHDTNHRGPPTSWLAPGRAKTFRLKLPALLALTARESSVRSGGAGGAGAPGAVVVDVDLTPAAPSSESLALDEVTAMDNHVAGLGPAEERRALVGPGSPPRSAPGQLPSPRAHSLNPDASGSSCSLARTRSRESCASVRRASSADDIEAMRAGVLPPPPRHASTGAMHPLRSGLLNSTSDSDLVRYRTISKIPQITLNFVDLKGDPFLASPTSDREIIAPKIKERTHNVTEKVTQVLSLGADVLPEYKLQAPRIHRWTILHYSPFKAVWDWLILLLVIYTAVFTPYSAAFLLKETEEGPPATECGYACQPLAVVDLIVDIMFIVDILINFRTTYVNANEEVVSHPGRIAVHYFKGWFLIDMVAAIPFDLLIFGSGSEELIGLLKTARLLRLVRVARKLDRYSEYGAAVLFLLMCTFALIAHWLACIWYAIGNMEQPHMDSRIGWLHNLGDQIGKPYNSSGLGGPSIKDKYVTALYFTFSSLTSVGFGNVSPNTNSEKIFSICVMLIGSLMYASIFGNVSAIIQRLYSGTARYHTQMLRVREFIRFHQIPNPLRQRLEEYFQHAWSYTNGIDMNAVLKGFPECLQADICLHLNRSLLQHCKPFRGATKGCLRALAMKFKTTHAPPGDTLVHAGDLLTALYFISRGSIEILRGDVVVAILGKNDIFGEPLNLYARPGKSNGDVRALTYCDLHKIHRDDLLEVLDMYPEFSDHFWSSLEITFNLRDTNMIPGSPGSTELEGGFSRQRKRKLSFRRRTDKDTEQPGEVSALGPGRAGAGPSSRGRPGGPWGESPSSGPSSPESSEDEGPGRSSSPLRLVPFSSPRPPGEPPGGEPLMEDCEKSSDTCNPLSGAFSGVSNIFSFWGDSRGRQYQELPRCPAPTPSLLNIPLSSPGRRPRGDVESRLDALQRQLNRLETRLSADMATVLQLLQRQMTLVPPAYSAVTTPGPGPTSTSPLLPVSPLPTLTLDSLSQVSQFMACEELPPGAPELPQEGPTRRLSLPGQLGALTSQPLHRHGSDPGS
In short: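 hERG block measured as reduced thallium-dye (FluxOR) fluorescence after stimulation buffer addition, read over 2 min. Cells were hERG-BacMam-transduced U2OS exposed to compound ~10 min […]; concentration-response fitted with Hill equation for AC50.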

[3] = qHTS of Trypanosoma Brucei Inhibitors: LOPAC Validation (AID 624147)
In short: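 TbPYK + substrate in 50 mM TEA pH 7.2, 100 mM KCl, 10 mM MgCl2, 0.05% BSA, 0.01% Tween-20; cpd pinned; ADP 130 uM final; 45 min RT; Kinase-Glo Plus 10 min; luminescence endpoint.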

[4] = HTS Assay for Allosteric Antagonists of the Human D2 Dopamine Receptor: Hit Validation in HTRF (AID 624455);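 also: stable D1 dopamine receptor cell line scored for blocking the D1 response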
In short: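 Inhibition of the D1-mediated response is measured by HTRF in cells that stably express the D1 dopamine receptor. Compounds reaching this step are hits from calcium-flux antagonism testing at EC80 dopamine in inducible Hek293 Trex D2 cells.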

[5] = biological target: Glutaminase kidney isoform, mitochondrial (Homo sapiens) (UniProt O94925); assay: qHTS for Inhibitors of Glutaminase (GLS): LOPAC Validation (AID 624146); also: nearly all actives have a fitted effect of over 60% in size; also: potency is read from the fitted curve at half-maximal effect
Sequence of Glutaminase kidney isoform, mitochondrial (Homo sapiens) (O94925 whole entry, looked up, canonical isoform): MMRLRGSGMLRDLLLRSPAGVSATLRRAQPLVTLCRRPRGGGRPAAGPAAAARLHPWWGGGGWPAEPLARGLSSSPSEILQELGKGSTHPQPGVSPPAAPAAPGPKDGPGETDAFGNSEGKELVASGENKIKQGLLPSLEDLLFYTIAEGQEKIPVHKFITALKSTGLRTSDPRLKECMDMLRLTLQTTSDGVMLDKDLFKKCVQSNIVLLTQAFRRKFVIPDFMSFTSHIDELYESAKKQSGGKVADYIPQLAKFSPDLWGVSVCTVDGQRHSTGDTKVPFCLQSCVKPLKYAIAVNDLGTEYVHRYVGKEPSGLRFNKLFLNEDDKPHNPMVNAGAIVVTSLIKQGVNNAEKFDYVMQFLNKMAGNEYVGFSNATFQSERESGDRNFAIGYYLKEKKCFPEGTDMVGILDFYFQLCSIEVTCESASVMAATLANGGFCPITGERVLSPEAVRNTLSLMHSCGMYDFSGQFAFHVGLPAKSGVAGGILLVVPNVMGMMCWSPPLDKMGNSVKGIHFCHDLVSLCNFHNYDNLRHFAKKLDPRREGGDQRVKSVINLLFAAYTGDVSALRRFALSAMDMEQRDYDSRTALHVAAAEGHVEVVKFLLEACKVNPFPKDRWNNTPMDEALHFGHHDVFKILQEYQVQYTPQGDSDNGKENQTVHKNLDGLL
In short: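 Read-out is an Amplex red fluorescence increase coupled through glutamate oxidase and HRP, measured before and after 30 min room-temperature incubation. hKGA is in 45 mM KH2PO4 (pH 8.2) with 0.02% Tween-20; glutamine added as 1mM solution.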

[6] = S16 Schwann cell PMP22 intronic element beta-lactamase assay (AID 624044; calls by dose curve; also: potency is read from the fitted curve at half-maximal effect; nearly all actives have a fitted effect of over 15% in size)
In short: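 Beta-lactamase reporter under a PMP22 intronic regulatory element in stable S16 rat Schwann cells; 24 h compound exposure. 460 nm blue signal normalized between DMSO (0%) and potassium clavulanate, with 535 nm FRET tracking viability; curves classed by r2 and response.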

For `CN(C)C(=O)CNC(=O)Cc1ccccc1`, which Potency [1] is on record?
Its Potency is “inactive”.

With `CC(=O)OCC(=O)[C@@]1(O)[C@H](OC(C)=O)C[C@H]2[C@@H]3CCC4=CC(=O)C=C[C@]4(C)[C@@]3(F)[C@@H](O)C[C@@]21C` as the compound, how does the Potency [1] read?
Its Potency is “inactive”.

Which Potency [1] does the source give for `O=C1NCCN1CCN1CCC(c2cn(-c3ccc(F)cc3)c3ccc(Cl)cc23)CC1` here?
Its Potency is “inactive”.

For `CN1C(CSCC(F)(F)F)Nc2cc(Cl)c(S(N)(=O)=O)cc2S1(=O)=O` (stereo unspecified), which Potency [1] is on record?
Its Potency is “inactive”.

For `C=CCOc1cc(Cl)ccc1C(=O)NCCN(CC)CC`, which Potency [1] is on record?
Its Potency is “inactive”.

For `C[N+]1(C)CCC(OC(=O)C(O)(c2ccccc2)C2CCCC2)C1` (stereo unspecified), which Potency [1] is on record?
Its Potency is “inactive”.

With `CCCc1c2oc(C(=O)O)cc(=O)c2cc2c(=O)cc(C(=O)O)n(CC)c12` as the compound, how does the Potency [1] read?
The Potency was “inactive”.

For `CC(C)N(CCC(=O)c1ccc2ccccc2c1)Cc1ccccc1`, which Potency [2] is on record?
Its Potency is 3.16 µM (active).

What about the outcome [3] of the same compound?
The outcome was “inactive”.

What about the outcome [4] of the same compound?
Its outcome is “inactive”.

For `CCOC(=O)c1ccc(OCCN2C[C@H](O)[C@@H](O)[C@H](O)[C@H]2CO)cc1`, which Potency [1] is on record?
Its Potency is “inactive”.

For `Cn1cnc2c(NCc3ccccc3)nc(NCCO)nc21`, which Potency [2] is on record?
The Potency was “inactive”.

What about the Potency [5] of the same compound?
Its Potency is “inactive”.

What about the outcome [3] of the same compound?
Its outcome is “inactive”.

What about the outcome [4] of the same compound?
The outcome was “inactive”.

For `CCCCCC[C@@H](CCC)C(=O)O`, which Potency [1] is on record?
Its Potency is “inactive”.

For `Nc1nnnn1-c1ccccc1`, which Potency [1] is on record?
The Potency was “inactive”.

With `COc1cc(C(=O)NC2CCCNC2)cc(OC)c1OC` (stereo unspecified) as the compound, how does the Potency [1] read?
The Potency was “inactive”.

With `CC(=O)N(CC(O)CO)c1c(I)c(C(=O)NCCO)c(I)c(C(=O)NCC(O)CO)c1I` (stereo unspecified) as the compound, how does the Potency [1] read?
The Potency was “inactive”.

With `COc1ccccc1OCC1CNC(=O)O1` (stereo unspecified) as the compound, how does the Potency [1] read?
Its Potency is “inactive”.

Which Potency [1] does the source give for `O=C(CCCCC(=O)Nc1c(I)cc(I)c(C(=O)O)c1I)Nc1c(I)cc(I)c(C(=O)O)c1I` here?
The Potency was “inactive”.

With `O=C1OC2(c3ccccc31)c1cc(I)c(O)c(I)c1Oc1c2cc(I)c(O)c1I` as the compound, how does the Potency [1] read?
The Potency was 14.4 µM (active).

With `CN(C)c1cc2c(Nc3ccc4c(cnn4Cc4ccccc4)c3)ncnc2cn1` as the compound, how does the Potency [2] read?
The Potency was “inactive”.

What about the outcome [3] of the same compound?
Its outcome is “inactive”.

And the outcome [4]?
The outcome was “inactive”.

With `CN(C(=O)C(Cl)Cl)c1ccc(OC(=O)c2ccco2)cc1` as the compound, how does the Potency [1] read?
The Potency was “inactive”.

For `O=[N+]([O-])c1ccc(-c2nc(-c3ccc(F)cc3)c(-c3ccncc3)[nH]2)cc1`, which Potency [2] is on record?
The Potency was 8.91 µM (active).

What about the Potency [5] of the same compound?
The Potency was “inactive”.

And the outcome [3]?
Its outcome is “inactive”.

What about the outcome [4] of the same compound?
The outcome was “inactive”.

Which Potency [1] does the source give for `CN1C(=O)CC(C)(c2ccccc2)C1=O` (stereo unspecified) here?
Its Potency is “inactive”.

With `CC(=O)Nc1ccn(C2COC(COC(=O)c3ccccc3)O2)c(=O)n1` (stereo unspecified) as the compound, how does the Potency [1] read?
Its Potency is “inactive”.

Which Potency [1] does the source give for `N[C@@H](Cc1cc(I)c(O)c(I)c1)C(=O)O` here?
The Potency was “inactive”.

Which Potency [5] does the source give for `O=C1NC(=O)/C(=C/c2ccc3c(c2)OC(F)(F)O3)S1` here?
The Potency was “inactive”.

And the outcome [3]?
The outcome was “inactive”.

And the outcome [4]?
The outcome was “inactive”.

With `CC(C(O)c1ccccc1)N(C)CCOC(c1ccccc1)c1ccccc1` (stereo unspecified) as the compound, how does the Potency [1] read?
Its Potency is “inactive”.

Which Potency [1] does the source give for `C[C@@]12CCC[C@H]1[C@@H]1CC[C@H]3C[C@@H](O)CC[C@]3(C)[C@H]1CC2` here?
Its Potency is “inactive”.

With `CC(=O)Oc1ccc(C2(c3ccc(OC(C)=O)cc3)Oc3ccccc3NC2=O)cc1` as the compound, how does the Potency [1] read?
The Potency was “inactive”.

For `O=C(NN1CCCC1)NS(=O)(=O)c1ccc(Cl)cc1`, which Potency [1] is on record?
The Potency was “inactive”.

Which Potency [1] does the source give for `COc1cc(C(=O)OC(COCCC(C)C)CN2CCOCC2)cc(OC)c1OC` (stereo unspecified) here?
Its Potency is “inactive”.

Which Potency [1] does the source give for `CC1CN(c2cc3c(cc2F)c(=O)c(C(=O)O)cn3-c2ccc(F)cc2F)CCN1` (stereo unspecified) here?
Its Potency is “inactive”.

With `OCCCc1ccccc1` as the compound, how does the Potency [1] read?
Its Potency is “inactive”.

With `C[C@H](CN1CCCC1)C(=O)c1ccc(C(F)(F)F)cc1` as the compound, how does the Potency [1] read?
Its Potency is “inactive”.

Which results are given for `Cc1nn(-c2ccccc2)c(C)c1/C=N/N1CCN(Cc2ccccc2)CC1`?
Potency [5]: inactive; outcome [3]: inactive; outcome [4]: inactive

For `CCC1(c2cnc[nH]2)Cc2ccccc2C1`, which Potency [1] is on record?
The Potency was “inactive”.

With `CCOC(=O)OCC/C(SC(=O)OCC)=C(\C)N(C=O)Cc1cnc(C)nc1N` as the compound, how does the Potency [1] read?
Its Potency is “inactive”.

Which Potency [1] does the source give for `N=C(N)c1ccc(OCCCOc2ccc(C(=N)N)cc2)cc1` here?
Its Potency is “inactive”.

For `Nc1ncnc2n[nH]c(Nc3ccc(F)cc3)c12`, which Potency [5] is on record?
Its Potency is 10 µM (active).

What about the outcome [3] of the same compound?
The outcome was “inactive”.

And the outcome [4]?
Its outcome is “inactive”.

For `CC(C)=CCC/C(C)=C/CC/C(C)=C/CCC(=O)OC/C=C(\C)CCC=C(C)C`, which Potency [1] is on record?
Its Potency is “inactive”.

With `COc1cc(NS(=O)(=O)c2ccc(N)cc2)nc(C)n1` as the compound, how does the Potency [1] read?
The Potency was “inactive”.

For `CCCCCC1Nc2cc(C(F)(F)F)c(S(N)(=O)=O)cc2S(=O)(=O)N1` (stereo unspecified), which Potency [1] is on record?
The Potency was “inactive”.

For `CCCCCCCCCCCCCCCCCCNC(=O)OC1CCN(C(=O)OC[C@H](COC(=O)N(Cc2cccc[n+]2CC)C(=O)c2ccccc2OC)OC)CC1`, which Potency [1] is on record?
The Potency was “inactive”.

For `N[C@@H](Cn1ccc(=O)c(O)c1)C(=O)O`, which outcome [3] is on record?
Its outcome is “inactive”.

What about the outcome [4] of the same compound?
Its outcome is “inactive”.

For `C[N+]1(CC2COC(c3ccccc3)(c3ccccc3)O2)CCCCC1` (stereo unspecified), which Potency [1] is on record?
The Potency was “inactive”.

What does the source list for `CCN(CC)CCNC(=O)c1ccc(NS(C)(=O)=O)cc1`?
Potency [1]: inactive; Potency [5]: inactive; outcome [3]: inactive; outcome [4]: inactive

With `CCCCCCCCCCCCCC[N+](C)(C)C` as the compound, how does the Potency [6] read?
The Potency was 25.1 µM (active).

Which Potency [1] does the source give for `O=C(O)c1[nH]n(-c2ccc(S(=O)(=O)O)cc2)c(=O)c1N=Nc1ccc(S(=O)(=O)O)cc1` here?
Its Potency is “inactive”.

— PubChem BioAssay (NCATS)
